Rows were chosen to be rich in hits. Some 1.8% of all compounds tested hit in one or more screens of this group.
PME-1 Maybridge – inhibitors of human PME-1 in Maybridge library. inhibition, % at 9 µM. AID 2291. recombinant PME-1, FP-Rh probe fluorescence polarization. 16,000 compounds, 0.5% hits; in the data active = inhibition above about 30%
Target sequence (Q9Y570 whole entry, looked up): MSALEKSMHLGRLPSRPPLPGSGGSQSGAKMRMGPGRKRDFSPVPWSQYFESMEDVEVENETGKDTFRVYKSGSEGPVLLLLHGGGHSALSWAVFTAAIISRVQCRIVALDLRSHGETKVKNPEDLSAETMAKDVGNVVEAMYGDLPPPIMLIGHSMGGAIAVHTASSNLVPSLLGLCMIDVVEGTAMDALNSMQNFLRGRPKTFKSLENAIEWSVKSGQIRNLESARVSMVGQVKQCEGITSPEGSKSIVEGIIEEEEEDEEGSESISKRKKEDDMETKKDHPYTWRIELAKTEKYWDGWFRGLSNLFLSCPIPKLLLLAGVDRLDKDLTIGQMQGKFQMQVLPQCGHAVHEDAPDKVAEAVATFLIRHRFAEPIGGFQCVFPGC
Nox1 inhibitor – inhibitors of human NADPH oxidase 1 (Nox1). Q9Y5S8. HT29 cells, luminol chemiluminescence ROS. inhibition, % at 6.7 µM. 16,000 compounds, 0.81% hits
Luminol counter – quenches luminol chemiluminescence in Nox1 counter-screen; HRP/luminol/H2O2 chemiluminescence counterscreen; inhibition, % at 6.7 µM; 16,000 compounds, 0.4% hits; note: reference of the scale not given here
NOTCH agonist – NOTCH pathway agonism. NOTCH signaling luciferase reporter cells, luminescence. activation, % at 2.5 µM. 15,000 compounds, 0.4% hits; in the data active = activation above about 2.2%
Hits are given with their value; - = inactive; . = not tested or not shown. Cut-off read from the data, not from the text of the source, unless noted: active = inhibition above about 75%; inactive = the rest.

SMILES | PME-1 Maybridge | Nox1 inhibitor | Luminol counter | NOTCH agonist
CCN(CC)c1ccc(NS(=O)(=O)c2ccc(F)cc2)cc1 | - | 102 | - | -
CCC(=O)Nc1ccc2c(c1)N(CC)C(C)(C)CC2C (centres undefined) | - | 93 | - | -
O=c1cc(Nc2ccc(OC(F)(F)F)cc2)c2ccccc2o1 | 54 | - | - | -
CSc1nc(NS(=O)(=O)c2cc(Cl)sc2Cl)nn1C | - | - | - | -
Cc1c(C)c(C)c(S(=O)(=O)NCCCN2CC(C)OC(C)C2)c(C)c1C (centres undefined) | - | - | - | -
COc1ccc(-c2nc(N(C)c3ccccc3)[nH]c(=O)c2C#N)cc1 | - | - | - | 3.5
CN(C)Nc1ccc([N+](=O)[O-])c(NN(C)C)c1C#N | - | 81 | - | -
CCC(CO)Nc1nc2c([nH]1)c(=O)n(C)c(=O)n2C (centres undefined) | - | 94 | - | -
CC(C)(C)c1csc(NNC(=O)c2ccc(Cl)cc2)n1 | - | 85 | - | -
Cc1c(C=N/C(C#N)=C(\N)C#N)c(=O)n(-c2ccccc2)n1C | - | - | - | -
FC(F)(F)Oc1ccc(OCc2n[nH]c(=S)n2-c2ccc(Cl)cc2)cc1 | - | - | - | .
Cc1onc(-c2c(F)cccc2Cl)c1C(=O)N=S(C)(C)=O | - | - | - | -
CCOC(=O)NNC(=S)Nc1ccccc1N1CCOCC1 | - | - | 98 | -
COc1cccc(OC)c1C(=O)Nc1ccc(C(C#N)Cc2ccc(N(C)C)cc2)cc1 (centres undefined) | - | - | - | .
FC(F)(F)c1cccc(-n2c(Cc3ccccc3)n[nH]c2=S)c1 | - | - | - | -
C/C(=N\OC(=O)Nc1ccccc1)c1sc2ccccc2c1C | - | - | - | -
N#C/C(=C\c1ccco1)C(=O)c1cccc(C(F)(F)F)c1 | - | - | - | -
Cc1csc2ncnc(NNS(=O)(=O)c3cc(C(F)(F)F)cc(C(F)(F)F)c3)c12 | - | 102 | - | -
Nc1nc2[nH]c(=S)[nH]c2c(=O)[nH]1 | - | 93 | - | -
Cc1ccc(C)c2c1C(=O)c1ccccc1C2=O | - | - | - | -
O=[N+]([O-])c1ccc(S(=O)(=O)c2cc(Cl)ccc2Cl)[n+]([O-])c1 | - | - | - | 3.6
Nc1nc2ccccc2c(=O)[nH]1 | - | - | - | -
COc1cccc(C(=O)CSc2nsc(SCC(=O)c3cccc(OC)c3)c2C#N)c1 | - | 88 | - | -
Cc1cn(CCC(=O)NCc2ccc3c(c2)OCO3)c2ccccc12 | - | - | - | 3.5
O=[N+]([O-])c1ccc(NC(=S)Nc2cccc(C(F)(F)F)c2)cc1 | - | - | - | -
SMILES | PME-1 Maybridge | Nox1 inhibitor | Luminol counter | NOTCH agonist
Cc1csc(SCC(=O)NNS(=O)(=O)c2cc(C(F)(F)F)cc(C(F)(F)F)c2)n1 | - | - | - | -
Cc1cc(NNC(=O)c2ccccc2Cl)nc2c1c(C)nn2C | - | 78 | - | -
O=C1C(Cl)=C(OC(CO)CO)C(=O)c2ccccc21 | - | - | - | -
COC(=O)c1ccccc1N1C(=O)C=CC1=O | - | - | - | -
O=[N+]([O-])c1cc(C(F)(F)F)cc([N+](=O)[O-])c1Sc1ncc2ccccn12 | - | 102 | - | .
COc1ccc(NS(=O)(=O)c2ccc(C)cc2)c([N+](=O)[O-])c1 | - | - | - | -
O=[N+]([O-])c1ccc(-c2cc3cc(Cl)ccc3o2)cc1 | - | - | - | -
CN(C)n1cccc1/C=C(\C#N)S(C)(=O)=O | - | - | - | -
CC1=Nc2ccccc2NC(C)(C)C1 | - | - | - | -
O=C(N/N=C/c1ccc(OC(F)(F)F)cc1)c1cnco1 | - | - | - | -
CC1C(=O)c2ccc([N+](=O)[O-])cc2OC1O (centres undefined) | - | - | - | -
CSc1nc(NC(=O)NS(=O)(=O)c2ccccc2Cl)nc(N(C)C)n1 | - | - | - | -
c1cncc(-c2csc(-c3cccnc3)n2)c1 | 34 | - | - | -
CSC1=NS(=O)(=O)c2c(C)nn(C)c2S1 | - | 89 | - | -
CCn1nc(C)cc1-c1nnc(SCC(=O)Nc2ccc(C(C)C)cc2)o1 | - | - | - | -
O=C1c2ccccc2C(=O)c2c(O)ccc(O)c21 | 40 | - | - | -
NNC(=O)c1cn2cc(C(F)(F)F)cc(Cl)c2n1 | - | - | - | -
Cc1c(C)c(C)c(CSCc2n[nH]c(=S)n2-c2ccc(F)cc2)c(C)c1C | - | - | - | -
O=C1CNC(=S)N1Cc1ccccn1 | - | - | - | -
S=c1[nH]c2cccnc2s1 | - | - | 100 | -
CC(=O)/C(C=Nc1cc(C)c(O)c(Cl)c1)=C(\C)O | - | 92 | - | -
Nc1nc(NCc2ccccn2)n[nH]1 | - | 90 | - | -
CC(=O)Nc1ccc(NC(=O)c2c(Cl)cccc2Cl)c(C)c1 | - | - | - | -
CC(=O)/C(C=Nc1ccc(F)cc1)=C(\C)O | - | - | - | -
CCOC(=O)c1nsc(/C(C)=N/Nc2ccccc2)c1N | - | 98 | - | -
SMILES | PME-1 Maybridge | Nox1 inhibitor | Luminol counter | NOTCH agonist
CS(=O)(=O)/C(C#N)=C/c1cccn1S(=O)(=O)c1ccccc1 | 31 | - | - | -
CNC(=O)c1ccccc1Sc1ccc([N+](=O)[O-])cc1C(=O)O | - | - | - | -
CCOC(=O)C1=NN(c2ccc(Cl)cc2)C2C(=O)N(c3ccc(OC)cc3)C(=O)C12 (centres undefined) | - | - | - | -
COc1cccc(NC(=S)NNc2ccc([N+](=O)[O-])cc2)c1 | - | 98 | - | -
O=C1NC(=S)NC(=O)C1=Cc1c(F)cccc1Cl | - | - | - | -
O=C1NC(=S)N/C1=C\c1ccccc1Cl | - | - | 75 | -
CCC(C)(C)C1CCc2c(sc(NC(=O)c3ccccc3C(=O)O)c2C#N)C1 (centres undefined) | 33 | - | - | -
Fc1ccc(-n2c(Cc3ccsc3)n[nH]c2=S)cc1 | - | - | 84 | -
COc1cccc(Cc2n[nH]c(=S)n2-c2ccc(Cl)cc2)c1 | - | - | 99 | -
CSc1ccc(/C=C/c2onc(C)c2[N+](=O)[O-])s1 | 64 | - | - | -
FC(F)(F)c1cccc(CSc2n[nH]c(=S)s2)c1 | - | - | 99 | -
O=C(Nc1ccccc1)c1ccc(Oc2ccc(Cl)cc2)c([N+](=O)[O-])c1 | - | - | - | -
Nc1nc(NCc2cccnc2)n[nH]1 | - | 77 | - | -
CC(=O)Oc1cccc(/C=C2N=C(/C=C/c3ccccc3)OC/2=O)c1 | - | - | - | .
Nc1cc(S(=O)(=O)O)c(N)c2c1C(=O)c1ccccc1C2=O | 99 | - | - | .
O=S(=O)(Nc1ccc(N2CCCCC2)cc1)c1cc(Cl)sc1Cl | - | 102 | - | -
c1cncc(-c2n[nH]c(-c3ccncc3)n2)c1 | - | - | - | -
O=C1Nc2ccccc2/C1=C\c1cccc2ccccc12 | - | - | - | -
O=C(Nc1ccc(F)c(F)c1)C1CCC1 | - | - | - | -
O=C1CNC(=S)N1Cc1ccccc1Cl | - | - | - | 2.5
CCN(CC)c1ccc(N=C2C=CC(=O)c3ccccc32)c(C)c1 | - | 99 | - | -
CCOC(=O)c1c(C)[nH]n2c(-c3cccnc3)nnc12 | - | - | - | -
CCOc1cc(N2CCOCC2)c(OCC)cc1NS(=O)(=O)c1ccccc1 | - | 103 | - | -
Cn1ncc(C(=O)NC(=O)Nc2ccc(F)cc2)c1[N+](=O)[O-] | - | 78 | - | -
Nc1ccc(Nc2ccc(N)cc2S(=O)(=O)O)cc1 | 44 | - | - | -

Screening data as filed in PubChem BioAssay.
